This is a sample that favours compounds with a hit; in the whole collection about 7.4% have one here.
Tau fil binding – binders of human tau filaments. P10636. recombinant tau filaments, thioflavin S fluorescence, 15 h; filaments grown with octadecylsulfate alongside compound. Potency, µM (top dose mostly 57.1 µM), for inactives: at the highest dose activity change, negative = inhibition. 2% of 71,000 active. AID 596;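 also: % is scaled to controls: 0 for no effect and ±100 for the full control effect; actives lower thioflavin S fluorescence by blocking filaments or displacing dye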
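Read-out: ThS fluorescence, 450 nm excitation/510 nm emission; lower signal marks blocked filament formation or displaced dye. Tau at 1 uM with 30 uM ODS, 10 uM ThS, 5 mM DTT, 100 mM NaCl, 10 mM HEPES pH 7.4; 15 h, 37 C.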
CRE Fsk mod – modulators of forskolin-stimulated CRE signaling in CHO cells; CHO CRE-bla reporter (cAMP response element driving beta-lactamase), forskolin EC10, beta-lactamase ratio; Potency, µM (doses to about 38.2 µM), for the others: at the highest dose activity change, negative = inhibition, most hits filed as activators; 2.5% of 71,000 active; AID 662; active = well fitted activation curve with a large enough effect in the signal ratio, with a control signal flat, not every such curve was filed as active; inconclusive = small, poorly fitted or top-dose-only effect, or effect the other way, or a change in a side signal; the % refers to the signal ratio; also: % of control where 0% means no effect
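Forskolin analogue NKH 477 at EC10 stimulated CRE-driven beta-lactamase in CHO cells alongside compound dilution series. Beta-lactamase was measured with CCF4, excitation 405 nm, emission ratio 460/530 nm.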
HEK293 cAMP ctrl – counter-screen for TSHR agonists: cAMP increase in parental HEK293; parental HEK293 CNG cAMP sensor, membrane potential fluorescence; Potency, µM (top dose mostly 57.1 µM), for the others: at the highest dose activation, most hits filed as activators; 2.5% of 73,000 active; AID 938; also: % of control where 0% means no effect; nearly all actives have a fitted effect of over 55% in size
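Parental HEK 293 cells stably expressing a modified CNG channel (no TSHR) report cAMP rise as membrane depolarization. Membrane potential dye with 100 uM RO 20-1724 was loaded for 60 min at room temperature, then compound added for 30 min; fluorescence read at 590 nm.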
TSHR ag – agonists of human thyroid stimulating hormone receptor. P16473. HEK293-CNG-TSHR cells (CNG channel as cAMP sensor), membrane potential dye, cAMP. Potency, µM (series often up to 57.1 µM), for inactives: at the highest dose activation, usual class: activators. 0.48% of 73,000 active. AID 926; active = well fitted activation curve with a large enough effect in the main read-out, with a control signal flat, not every such curve was filed as active; inconclusive = small, poorly fitted or top-dose-only effect, or a change in a side signal; inactive = no such curve, though single readings can be large or run the other way; % of control where 0% means no effect;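 also: the control signal comes from parental cells without the receptor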
Target sequence (P16473 whole entry, looked up): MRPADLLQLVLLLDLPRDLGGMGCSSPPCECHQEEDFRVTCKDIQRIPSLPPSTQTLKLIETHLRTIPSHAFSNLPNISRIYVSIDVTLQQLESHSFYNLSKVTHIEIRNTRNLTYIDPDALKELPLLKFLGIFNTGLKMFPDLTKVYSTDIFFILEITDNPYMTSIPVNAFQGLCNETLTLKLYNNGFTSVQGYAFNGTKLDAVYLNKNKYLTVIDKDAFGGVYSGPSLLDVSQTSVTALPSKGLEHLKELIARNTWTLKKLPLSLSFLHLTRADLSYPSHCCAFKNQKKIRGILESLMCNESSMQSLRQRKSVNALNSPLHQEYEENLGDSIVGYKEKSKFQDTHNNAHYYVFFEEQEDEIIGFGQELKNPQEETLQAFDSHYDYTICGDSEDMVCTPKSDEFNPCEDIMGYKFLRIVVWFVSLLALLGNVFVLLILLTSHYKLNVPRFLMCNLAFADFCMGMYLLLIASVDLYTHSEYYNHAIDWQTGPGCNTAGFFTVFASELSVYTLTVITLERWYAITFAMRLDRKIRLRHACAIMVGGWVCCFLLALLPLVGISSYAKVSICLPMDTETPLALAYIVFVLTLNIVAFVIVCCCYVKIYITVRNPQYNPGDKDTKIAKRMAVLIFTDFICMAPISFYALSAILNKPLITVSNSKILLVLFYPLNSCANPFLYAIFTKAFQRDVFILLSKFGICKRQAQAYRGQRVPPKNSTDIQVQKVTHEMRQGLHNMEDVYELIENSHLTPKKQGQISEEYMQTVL
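cAMP rise detected as CNG-channel membrane depolarization by fluorescent dye (emission 590 nm), 30 min after compound, following 60 min dye loading containing 100 uM RO 20-1724 at room temperature. Cells: TSHR/CNG HEK 293, with parental CNG HEK 293 as control.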
ERK AVP inh – blocks ERK signaling stimulated by vasopressin; 0.99% of 72,000 active; HEK293-V1b, vasopressin-stimulated pERK AlphaScreen; Potency, µM (top dose mostly 57.5 µM), for inactives: at the top dose activity, negative = inhibition, hits mostly inhibitors; also: % is scaled to controls: 0 for no effect and ±100 for the full control effect; nearly all actives have a fitted effect of over 55% in size
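V1b-HEK293 cells; cpd 30 min 37C; 25 nM vasopressin 5 min; lyse 10 min; AlphaScreen beads 5 hr RT. Normalized to DMSO basal and 25 nM vasopressin; AC50 by Hill fit.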
Numbers without * were called inactive; [ ] = another dose, or the depositor's remark. Unless noted, calls follow the shape of the dose curve; as a rule, active = well fitted curve in the direction sought with a large enough effect; inconclusive = small, poorly fitted or top-dose-only effect, or another doubt; inactive = no such curve, though single readings can be large; an effect the other way counts as inactive or inconclusive. Potency is read from the fitted curve at half-maximal effect.

`CS(=O)(=O)Nc1cccc(-c2nc(N3CCOCC3)c3ccccc3n2)c1` gave Tau fil binding 8%, CRE Fsk mod 2.5µM*, HEK293 cAMP ctrl 11% and ERK AVP inh -13%.
For COc1ccc(OC)c2c(=S)c3ccccc3[nH]c12 the results were Tau fil binding 13µM*, CRE Fsk mod 20µM*, HEK293 cAMP ctrl -5%, TSHR ag -18% and ERK AVP inh inconclusive.
`Cn1nccc1C(=O)OCC(=O)Nc1nc(-c2ccccc2)cs1` gave Tau fil binding -16%, CRE Fsk mod -6%, HEK293 cAMP ctrl 6% and ERK AVP inh 20µM*.
`Cc1cccc(CNc2ccnc(-c3ccccc3CN(C)C)n2)c1` gave Tau fil binding -20%, CRE Fsk mod 0%, HEK293 cAMP ctrl 5µM*, TSHR ag inconclusive and ERK AVP inh 31%.
Screening COc1ccc(CNc2ncnc3ccc(-c4ccccc4OC)cc23)c(OC)c1 returned Tau fil binding inactive, CRE Fsk mod inconclusive, HEK293 cAMP ctrl inconclusive, TSHR ag inconclusive and ERK AVP inh -26%.
For COc1ccc(NC(=O)N2CC[C@@]3(CCCNC3)C2)cc1 the results were Tau fil binding -4%, CRE Fsk mod 4%, HEK293 cAMP ctrl 12%, TSHR ag 7% and ERK AVP inh 10%.
`Cc1c(/C=N/n2cnnc2)c2ccccc2n1CCOc1ccc(Cl)cc1` gave Tau fil binding 417%, CRE Fsk mod inconclusive, HEK293 cAMP ctrl 10%, TSHR ag 10% and ERK AVP inh -29%.
`NS(=O)(=O)c1ccc(C(=O)O)cc1` gave Tau fil binding -4%[11.4 µM], CRE Fsk mod 11%[7.6 µM], HEK293 cAMP ctrl 23%[11.4 µM], TSHR ag 1%[11.4 µM] and ERK AVP inh -13%[11.5 µM].
C=C(C)C(O)/C=C/c1ccc(C)cc1 (configuration not stated) was read as HEK293 cAMP ctrl 9%[11.4 µM], TSHR ag 4%[11.4 µM] and ERK AVP inh 1%[11.5 µM].
Screening c1cc(CSSCc2ccncc2)ccn1 returned Tau fil binding 0%[11.4 µM], CRE Fsk mod -6%[7.6 µM], HEK293 cAMP ctrl 10%[11.4 µM], TSHR ag 17%[11.4 µM] and ERK AVP inh 8%[11.5 µM].
COc1ccccc1CNC(=O)c1ccc(CNc2c(N3CCCC3)c(=O)c2=O)cc1 was read as Tau fil binding 24%, CRE Fsk mod -6%, HEK293 cAMP ctrl 1%, TSHR ag -1% and ERK AVP inh 6%.
Cc1ccc(OCCn2c(C)c(/C=N/n3cnnc3)c3ccccc32)cc1 was read as Tau fil binding 282%, CRE Fsk mod 1.6µM*, HEK293 cAMP ctrl 12%, TSHR ag 13% and ERK AVP inh -2%.
Screening CC1CCN(CC[S-])CC1.O.O.[Cl][Pt] returned Tau fil binding -11%[11.4 µM], CRE Fsk mod -14%[7.6 µM], HEK293 cAMP ctrl -2%[11.4 µM], TSHR ag -7%[11.4 µM] and ERK AVP inh -16%[11.5 µM].
`Nc1ccc(N2CCCCCC2)cc1` gave Tau fil binding 10µM*, CRE Fsk mod -6%, HEK293 cAMP ctrl -26%, TSHR ag -25% and ERK AVP inh -13%.
Cc1cc(N2CCOCC2)c2c(N)c(Br)cc(C)c2n1 was read as Tau fil binding 3.2µM*, CRE Fsk mod 0.79µM*, HEK293 cAMP ctrl 3%[11.4 µM], TSHR ag 9%[11.4 µM] and ERK AVP inh inconclusive.
`COc1ccc(-c2nc3cnc(Oc4cccc(Cl)c4)nc3n(C3CC3)c2=O)cc1` gave Tau fil binding 16%, CRE Fsk mod 3.2µM*, HEK293 cAMP ctrl 18%, TSHR ag 5% and ERK AVP inh 5%.
O=C1C=CC2=C3c4cc(O)c(O)cc4C[C@]3(O)COC2=C1 was read as ERK AVP inh -4%.
`CN1CCc2c(sc(/N=C/c3cccs3)c2C(N)=O)C1` gave Tau fil binding inactive, CRE Fsk mod 10µM*, HEK293 cAMP ctrl -1%, TSHR ag -9% and ERK AVP inh -3%.
`COc1ccc(C2(C)NC(=O)N(Cc3cc(Cl)cc4c3OCOC4)C2=O)cc1OC` (configuration not stated) gave Tau fil binding 4%, CRE Fsk mod inconclusive, HEK293 cAMP ctrl 16µM*, TSHR ag inconclusive and ERK AVP inh -24%.
C[C@@H](SCc1ccccc1)C(=O)O was read as Tau fil binding -3%[11.4 µM], CRE Fsk mod 5%[7.6 µM], HEK293 cAMP ctrl 2%[11.4 µM], TSHR ag 2%[11.4 µM] and ERK AVP inh 0%[11.5 µM].
Screening COc1ccc(C2C3=C(CC(c4ccco4)CC3=O)Nc3ccccc3N2C(C)=O)cc1 (configuration not stated) returned Tau fil binding 20%, CRE Fsk mod 1%, HEK293 cAMP ctrl 7%, TSHR ag 4% and ERK AVP inh -16%.
For CCN(Cc1nc2ccccc2c(=O)[nH]1)Cc1nc2cc(OC)c(OC)cc2c(=O)[nH]1 the results were Tau fil binding 31%, CRE Fsk mod 4µM*, HEK293 cAMP ctrl -4%, TSHR ag 0% and ERK AVP inh inconclusive.
For CCc1cc2c(nc1CC)CCN(CC/C(C)=N/O[C@@H]1O[C@H](COC(C)=O)[C@H](OC(C)=O)[C@H](OC(C)=O)[C@H]1OC(C)=O)C2 the results were HEK293 cAMP ctrl 2%[11.4 µM], TSHR ag -4%[11.4 µM] and ERK AVP inh 11%[11.5 µM].
For COCCNC(=O)c1ccc(-n2c(=O)c(=O)[nH]c3ccccc32)cc1 the results were HEK293 cAMP ctrl 9% and TSHR ag 0%.
Screening COCCn1c(-c2ccco2)nc2nc3ccccc3nc21 returned Tau fil binding -15%, CRE Fsk mod 7.9µM*, HEK293 cAMP ctrl -1%, TSHR ag -8% and ERK AVP inh -26%.
`CCOC(=O)N1CCN(c2c(NCCCN(CC)Cc3ccccc3)c(=O)c2=O)CC1` gave Tau fil binding 4%, CRE Fsk mod 13%, HEK293 cAMP ctrl -5%, TSHR ag -7%[11.4 µM] and ERK AVP inh 8%.
Screening c1ccc(-c2cc(-c3nn4c(-c5ccco5)nnc4s3)c3ccccc3n2)cc1 returned Tau fil binding 0.63µM*, CRE Fsk mod inconclusive, HEK293 cAMP ctrl inconclusive, TSHR ag inconclusive and ERK AVP inh -22%.
Screening CCN(C(=O)c1c(-c2ccccc2)noc1C)c1ccccc1 returned Tau fil binding -1%, CRE Fsk mod inconclusive, HEK293 cAMP ctrl 8%, TSHR ag 10µM* and ERK AVP inh -9%.
COc1ccc(-c2nn3c(-c4ccco4)nnc3s2)cc1OC was read as Tau fil binding 19%, CRE Fsk mod 6.3µM*, HEK293 cAMP ctrl -4%, TSHR ag 3% and ERK AVP inh 25µM*.
For Cc1cccc(CNc2cc(-c3ccc(C(=O)N(C)C)cc3)ncn2)c1 the results were Tau fil binding 10%, CRE Fsk mod inconclusive, HEK293 cAMP ctrl inconclusive, TSHR ag inconclusive and ERK AVP inh -11%.

High-throughput results (PubChem BioAssay)
